Experimental data: PubChem BioAssay (NCATS)
Inconclusive results are not listed. Calls of active or inactive are those of the source. The call rests on the fitted dose curve; in most records, active means well fitted cell-killing curve with a large enough effect; inconclusive means small, poorly fitted or top-dose-only effect; inactive means flat fitted curve, though single readings scatter. Non-standard residues stand in square brackets, D forms with d. Residues, ends and D or L forms follow the SMILES beside them. *: point of attachment. Nva = CCC[C@H](N)C(=O)O; Cbz = O=C(OCc1ccccc1)*

Assay: qHTS of pediatric cancer cell lines to identify multiple opportunities for drug repurposing: Confirmatory screen for BT-12 cells (AID 1347112);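 further: viability read after 48 h of compound exposure; nearly all actives have a fitted effect of over 55% in size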
Conditions: BT-12 rhabdoid tumor cells, viability; series mostly up to 45.9 µM
Source text: Drug repurposing or repositioning has been offered as a strategy for drug development in oncology programs. This approach has special potential for childhood cancers and other rare or orphan diseases, where the expected return on new drug development has been a disincentive to pharmaceuticals.
In this project we exploit the poly-pharmacology of drugs to discover new indications via phenotypic screening of a panel of 19 well-characterized cell lines derived from solid tumors seen in children and adolescents. The goal is to identify approved drugs with previously unrecognized anticancer properties that has the potential to reveal new mechanisms and biological processes involved in carcinogenesis or drug resistance. We employed a titration-based paradigm (quantitative high-throughput screening or qHTS), where all compounds were tested at multiple concentrations for their effect on cell viability. Concentration-response curves (CRCs) were derived directly from the primary screen, and both potency and efficacy values were used to identify compounds with robust bioactivity profiles. We screened the NIH Chemical Genomics Center (NCGC) Pharmaceutical Collection (NPC) and Mechanism Interrogation Plate (MIPE) small molecule collections of approved and investigational compounds against these cell lines; and measured metabolically active cells after 48 hours of compound treatment as a proxy for cell viability.
Assay Submitter: Nathalia J. Martinez, National Center for Advancing Translational Sciences, National Institutes of Health, Rockville, MD, USA; email: natalia.martinez@nih.gov
[1] Shen, M et al. Quantitative high-throughput phenotypic screening of pediatric cancer cell lines identifies multiple opportunities for drug repurposing. Oncotarget 2017 Dec 19;9(4):4758-4772. PMID 29435139.
The cells were obtained from University of North Carolina (UNC), Pediatric Preclinical Testing Program (PPT), and Coriell Institute (CI).
qHTS cell viability assay:
Cells were assayed in growth media at a density of 500-1,000 cells/well. Five microliters of cells were dispensed into 1,536-well, white, solid-bottom, TC-treated plates (Greiner Bio One) using a multidrop dispenser and incubated at 37 degrees C, 5% CO2, under a humidified atmosphere for 5 hours. Twenty-three nanoliters of compounds and controls (neutral control DMSO or positive control bortezomib at final concentration of 2.3 µM) were subsequently transferred by Kalypsys pintool. For primary screens, the MIPE collection was tested at 11-point dilutions (final concentrations range from 0.78 nM to 46 µM) and the NPC collection at 8-point dilutions (final concentrations range from 0.59 nM to 46 µM). Compounds tested in follow-up screens were assayed at 11-point dilutions. Cells were incubated for 48 hours, followed by addition of 3 µL of CellTiter-Glo (Promega). After a 15 min incubation at room temperature, samples were analyzed for luminescence intensity using a ViewLux High-throughput CCD imager equipped with clear filters.
Potency means the concentration at half of the fitted maximal effect.

Structure (SMILES)	Potency
CC(C=CC1=C(C)CCCC1(C)C)=CC=CC(C)=CC(=O)Nc1ccc(O)cc1	24 µM (active)
COC(=O)[C@@H]1[C@H]2C[C@@H]3c4[nH]c5ccccc5c4CCN3C[C@@H]2CC[C@@H]1O	inactive
Cn1cnc(=N)c2[nH]cnc21	inactive
C[N+](C)([O-])CCNc1ccc(NCC[N+](C)(C)[O-])c2c1C(=O)c1c(O)ccc(O)c1C2=O	inactive
COC(=O)C1C2CC3c4[nH]c5cc(OC)ccc5c4CCN3CC2CC(OC(=O)c2cc(OC)c(OC)c(OC)c2)C1OC (stereo not given)	2.61 µM (active)
C=Cc1c(C)c2cc3nc(cc4[nH]c(cc5nc(cc1[nH]2)C(C)=C5CCC(=O)O)c(CCC(=O)OC)c4C)[C@@]1(C)C3=CC=C(C(=O)OC)[C@H]1C(=O)OC	inactive
O=C(NCc1ccccc1)[C@H](Cc1ccccc1)NC(=O)[C@@H]1O[C@@H]1C(=O)NCCc1ccc(O)cc1	inactive
CC(=O)[C@]1(O)Cc2c(O)c3c(c(O)c2[C@@H](O[C@H]2C[C@H](N)[C@@H](O)[C@H](C)O2)C1)C(=O)c1ccccc1C3=O	4.14 µM (active)
COc1cc2c(cc1OC)[C@@H]1C(=O)c3ccc4c(c3O[C@@H]1CO2)C=CC(C)(C)O4	1.31 µM (active)
CCCCC(=O)O[C@]1(C(=O)CO)[C@@H](C)C[C@H]2[C@@H]3CCC4=CC(=O)C=C[C@]4(C)[C@@]3(F)[C@@H](O)C[C@@]21C	inactive
CCC[C@@H](C=O)NC(=O)[C@H](CC(C)C)NC(=O)[C@H](CC(C)C)NC(=O)OCc1ccccc1 (Cbz-Leu-Leu-[Nva]-aldehyde)	2.93 µM (active)
O=C(C=CC#Cc1cccc(NS(=O)(=O)c2ccccc2)c1)NO	18.5 µM (active)
CC(C)(O)Cn1c(NC(=O)c2ccc(-c3cn[nH]c3)s2)nc2cc(CN3CCOCC3)ccc21	1.04 µM (active)
CCC(C=C[C@@H]1OC(=O)C=C[C@H]1C)=C[C@H](C)CC=CC(C)=C[C@@H](C)C(=O)[C@@H](C)[C@H](O)[C@@H](C)CC(C)=CC(=O)O	0.0161 µM (active)
CCc1cnn2c(NCc3ccc[n+]([O-])c3)cc(N3CCCC[C@@H]3CCO)nc12	inactive
COc1cc([C@@H]2c3cc4c(cc3[C@@H](O[C@@H]3O[C@@H]5CO[C@@H](c6cccs6)O[C@@H]5[C@H](O)[C@@H]3O)[C@H]3COC(=O)[C@H]23)OCO4)cc(OC)c1O	3.69 µM (active)
CC(=O)SCC(Cc1ccccc1)C(=O)NCC(=O)OCc1ccccc1 (stereo not given)	inactive
CS[C@H]1SC[C@@H]2C(=O)N(C)[C@H](C(C)C)C(=O)OC[C@H](NC(=O)c3cnc4ccccc4n3)C(=O)N[C@H](C)C(=O)N(C)[C@@H]1C(=O)N(C)[C@H](C(C)C)C(=O)OC[C@H](NC(=O)c1cnc3ccccc3n1)C(=O)N[C@H](C)C(=O)N2C	0.0093 µM (active)
NC(=O)Nc1sc(-c2ccc(F)cc2)cc1C(N)=O	inactive
CC(=O)NCC(=O)N1[C@H]2CC[C@H]1c1cc(Nc3ncc(C(F)(F)F)c(NC4CCC4)n3)ccc12	16.5 µM (active)

Structure (SMILES)	Potency
Cc1ccc([N+](=O)[O-])cc1S(=O)(=O)N(C)N=Cc1cnc2ccc(Br)cn12	0.827 µM (active)
CC(C(C)N1CC(=O)NC(=O)C1)N1CC(=O)NC(=O)C1 (stereo not given)	inactive
COc1cc(C[C@@H](CO)[C@H](CO)Cc2ccc(O)c(OC)c2)ccc1O	inactive
O=C(O)c1ccc(Nc2ncc3c(n2)-c2ccc(Cl)cc2C(c2c(F)cccc2F)=NC3)cc1	inactive
COc1ccc2c(c1OC)C(=O)OC2[C@H]1c2c(cc3c(c2OC)OCO3)CCN1C (stereo not given in full)	inactive
CC(C=CC(=O)NO)=C[C@@H](C)C(=O)c1ccc(N(C)C)cc1	2.93 µM (active)
COc1ccc(C(C)=O)c(O)c1	inactive
CN[C@H]1[C@@H](O)[C@@H]2O[C@@H]3O[C@H](C)CC(=O)[C@]3(O)O[C@@H]2[C@@H](NC)[C@H]1O	inactive
O=S(=O)(O)CCSSCCS(=O)(=O)O	inactive
C=CCNC1=C2C[C@@H](C)C[C@H](OC)[C@@H](O)[C@@H](C)C=C(C)[C@H](OC(N)=O)[C@@H](OC)C=CC=C(C)C(=O)NC(=CC1=O)C2=O	inactive
COc1cc(C=CC(=O)CC(=O)C=Cc2ccc(O)c(OC)c2)ccc1O	38 µM (active)
COc1cc(O)c2c(c1)C1OC1C[C@H](O)[C@H](O)C(=O)C=CC[C@H](C)OC2=O (stereo not given in full)	16.5 µM (active)
C=CC(=O)Nc1ccc2ncnc(Nc3ccc(OCc4cccc(F)c4)c(Cl)c3)c2c1	10.4 µM (active)
Oc1cc(-c2nc(-c3ccccc3)[nH]c2-c2ccncc2)ccc1Cl	2.33 µM (active)
CC(C)C[C@H](NC(=O)[C@@H](NC(=O)c1cccc(-c2ccccc2)n1)[C@@H](C)O)B(O)O	0.0827 µM (active)
COc1cccc2c1C(=O)c1c(O)c3c(c(O)c1C2=O)C[C@@](O)(C(=O)CO)C[C@@H]3O[C@H]1C[C@H](N)[C@@H](O)[C@H](C)O1	0.585 µM (active)
CCS(=O)(=O)Nc1ccc2[nH]c(O)c(C(=Nc3ccc(CN4CCCCC4)cc3)c3ccccc3)c2c1	18.5 µM (active)
FC(F)c1nc2ccccc2n1-c1nc(N2CCOCC2)nc(N2CCOCC2)n1	1.04 µM (active)
O=C(Nc1cc2cc[nH]c2cn1)c1ccccc1	14.7 µM (active)
N#Cc1c(C2CCNCC2)cc(-c2c(O)cccc2OCC2CC2)nc1N	inactive
